# Test results reported in PubChem BioAssay (NCI).
# The panel holds about 83,000 compounds, 20% with a hit somewhere; the sample as a whole holds those more often.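 A percent growth of 40 corresponds to 60% growth inhibition; 0 means no net growth; -100 means all cells died. Active threshold: below 10.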 A number with no mark means an inactive call. Activity calls are given as the source filed them.
# Key:
# Assay in all cases: NCI-60 one-dose screen, 48 h (100 = growth as untreated, 0 = no growth, -100 = all killed)
# NCI-H522 lung = conditions: 10 µM unless noted
# A549/ATCC NSCLC = conditions: 10 µM unless noted
# COLO 205 colon = conditions: 10 µM
# HT29 colon = conditions: 10 µM unless noted
# SNB-75 CNS = conditions: 10 µM unless noted
# PC-3 prostate = conditions: 10 µM unless noted
# EKVX NSCLC = conditions: 10 µM unless noted
# SN12C renal = conditions: 10 µM unless noted
# CAKI-1 renal = conditions: 10 µM unless noted
# A498 renal = conditions: 10 µM unless noted
# RPMI-8226 leukemia = conditions: 10 µM unless noted
# OVCAR-4 ovarian = conditions: 10 µM unless noted
# SK-OV-3 ovarian = conditions: 10 µM unless noted
# HS 578T breast = conditions: 10 µM unless noted
# BT-549 breast = conditions: 10 µM
# HCT-116 colon = conditions: 10 µM unless noted
# TK-10 renal = conditions: 10 µM unless noted
# SR leukemia = conditions: 10 µM
Compound,growth (NCI-H522 lung),growth (A549/ATCC NSCLC),growth (COLO 205 colon),growth (HT29 colon),growth (SNB-75 CNS),growth (PC-3 prostate),growth (EKVX NSCLC),growth (SN12C renal),growth (CAKI-1 renal),growth (A498 renal),growth (RPMI-8226 leukemia),growth (OVCAR-4 ovarian),growth (SK-OV-3 ovarian),growth (HS 578T breast),growth (BT-549 breast),growth (HCT-116 colon),growth (TK-10 renal),growth (SR leukemia)
CC(C)(C)NCC(O)c1ccccc1Cl (configuration not stated),-37.2% (active),11.5%,5.34% (active),2.91% (active),-24.4% (active),18%,53.6%,24.1%,54.6%,-9.2% (active),6.19% (active),60.3%,9.23% (active),3.29% (active),35.2%,7.48% (active),–,–
[O]=[Sn]([CH]1CCCCC1)[CH]1CCCCC1,-72.6% (active),-83.3% (active),-89.9% (active),-52.8% (active),-99.9% (active),-91.2% (active),-24.3% (active),-80.5% (active),-93.5% (active),-98% (active),–,-98.7% (active),-98.2% (active),-19.5% (active),-99.3% (active),-97.5% (active),-93.8% (active),14.8%
CN=C(NN)NN,107%,96.2%,129%,106%,98%,93.3%,97%,113%,88.9%,92.4%,91.6%,117%,110%,102%,106%,109%,125%,94.8%
CN1C(=O)NC(=O)C(N=Nc2ccc(Cl)cc2)C1=O (configuration not stated),81.3%,101%,137%,99.1%,–,94.6%,96.3%,103%,–,60.9%,96.1%,–,120%,–,80.3%,93.3%,101%,100%
CC(C)N=C(NC(C)C)N1CC1,98.2%,101%,113%,–,95.4%,112%,102%,–,99.3%,116%,121%,–,115%,107%,114%,111%,–,122%
COc1cc(C2=NN(c3ccccc3)C(c3sc(N(CCCl)CCCl)nc3Cl)C2)cc(OC)c1OC (configuration not stated),69.1%,83%,90.6%,84.5%,–,73.9%,78.9%,79.9%,64%,93.2%,–,–,77.7%,85.8%,95.4%,80.3%,102%,84.2%
O=CN1N=C(c2ccccc2)CC1c1sc(N(CCCl)CCCl)nc1Cl (configuration not stated),70.8%,88.4%,95.5%,92.2%,72%,82.5%,89.5%,–,79.6%,123%,–,–,79.2%,90.2%,95.3%,89.4%,121%,91.2%
Cc1ccc(N)cc1[As]=[As]c1cc(N)ccc1C (configuration not stated),-88.2% (active),69.8%,-69.3% (active),-84.6% (active),-99.6% (active),-89.9% (active),–,-86.5% (active),-91.2% (active),-26.3% (active),-40.2% (active),-83.1% (active),75.3%,–,–,-79.4% (active),–,-43.7% (active)
C[C@]12CC[C@H](OC3OC(O)C(O)C(O)C3O)C=C1CCC1C2CC[C@]2(C)[C@@H](c3ccc(=O)oc3)CC[C@]12O (some centres not stated),-61.4% (active),102%,-85.1% (active),-84.5% (active),-53.2% (active),-12.2% (active),-86.6% (active),-37.7% (active),-62.6% (active),-23.3% (active),-20.5% (active),-41.9% (active),-93.7% (active),9.56% (active),-92.3% (active),-95.3% (active),-80.6% (active),-42.7% (active)
O=C(CI)Nc1ccc(Br)cc1,-85% (active),90.9%,-78.2% (active),-87.4% (active),96.7%,87.3%,102%,15.7%,–,142%,36.6%,27.4%,–,–,–,-69.9% (active),-81.4% (active),-53% (active)
CCC(CO)NC1CCCCC1 (configuration not stated),68.1%,93.8%,43.2%,5.74% (active),81.6%,–,90%,–,–,71.6%,97.6%,89%,–,91.2%,–,26.8%,70.8%,1.74% (active)
CCCCCN(CCCCC)CC(O)c1ccc(C)c(Cl)c1 (configuration not stated),83.5%,92.7%,91.3%,79%,90.9%,91.8%,95.2%,101%,98.2%,78.5%,91.8%,105%,94.3%,102%,107%,82.1%,–,92.4%
ClCCN(CCCl)c1nc(Cl)c(C2CC(c3ccc(Cl)cc3)=NN2c2cc(Cl)cc(Cl)c2)s1 (configuration not stated),80%,97.7%,105%,94.4%,97.7%,–,102%,92%,82.9%,101%,–,99.7%,87.1%,89.7%,–,85.8%,109%,93.1%
COC(C)(C)CCC[C@H](C)C/C=C/C(C)=C/C(=O)OC(C)C,69.1%,98.5%,107%,88%,118%,88.7%,78.1%,92.5%,85.4%,110%,62.9%,90%,92%,119%,103%,–,96.5%,–
O=[N+]([O-])c1ccccc1N1CCNCC1,88.6%,–,104%,85.4%,92.5%,–,104%,97.1%,94.1%,97.6%,118%,99.4%,–,107%,–,101%,96.2%,88.5%
C1CNC2CCCC2C1 (configuration not stated),91.7%,110%,–,102%,86.3%,–,–,111%,103%,107%,101%,102%,108%,111%,102%,108%,103%,–
Cc1cc(C)nc(C)c1.[Cl][Hg][Cl],3.42% (active),–,123%,95.7%,96%,95.4%,–,–,96.4%,120%,98.9%,103%,110%,108%,100%,108%,–,–
CO[C@@H](c1ccccc1Cl)[C@H](C)OC(N)=O,94.2%,98.4%,–,106%,70.8%,98.1%,100%,106%,92.1%,96.3%,110%,–,102%,99.9%,97.2%,97.2%,97.6%,111%
CC(C)CCC[C@@H](C)[C@H]1CC[C@H]2[C@@H]3CC=C4C[C@@H](OC(=O)Cc5ccc(N(CCCl)CCCl)cc5)CC[C@]4(C)[C@H]3CC[C@]12C,124%,112%,117%,107%,–,99.5%,106%,99.9%,–,132%,108%,114%,114%,117%,–,–,159%,101%
CC1(C)CC2(CC(C)(C)c3cc(O)c(O)cc32)c2cc(O)c(O)cc21,37.4%,–,102%,114%,81.2%,90.9%,95.1%,94.2%,92.3%,99.4%,103%,82%,97.1%,–,111%,–,117%,70.3%
CCCCN(CCCC)CC(O)c1ccccc1 (configuration not stated),112%,–,–,109%,–,111%,96.7%,111%,107%,82.6%,113%,95.4%,111%,97.5%,124%,114%,115%,102%
